Reference: PubChem BioAssay
Unmarked numbers belong to inactive results. A call without a number means that no potency is given here. For part of these data: Potency and affinity values are given separately. The source made the active and inactive calls. Unless noted, how the calls were made is not given here.

Legend:
[1] = antimalarial activity against Dd2 strain (AID 2302;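 active means growth inhibition above 50% at the single 2 µM test dose, taken to imply half-maximal potency below 2 µM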); conditions: P. falciparum Dd2 in RBCs, LDH growth readout, 72 h; at 2 µM; active compounds read high
[2] = human hepatoma cell viability loss – ATP luminescence, cytotoxicity control for P. falciparum antimalarial project, primary screen (AID 2303;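 active means inhibition above 50%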); conditions: HepG2 viability, 24-48 h, at 10 µM, active compounds read high
[3] = molecular target: L-lactate dehydrogenase (Plasmodium falciparum (isolate CDC / Honduras)) (UniProt Q27743); assay: PfLDH activity inhibition – cell lysate, 3D7 strain, counter-screen for P. falciparum growth inhibition project (AID 2304); conditions: P. falciparum 3D7 crude extract, LDH APAD/NBT absorbance; at 2 µM; active compounds read high
[4] = inhibition of 3D7 malaria parasite growth – strain 3D7 (AID 2306); conditions: P. falciparum 3D7 erythrocytic growth, LDH absorbance, 72 h; at 2 µM; active compounds read high
[5] = molecular target: Calcium-dependent protein kinase 1 (Plasmodium falciparum (isolate 3D7)) (UniProt P62344); assay: PfCDPK1 kinase inhibitors, biochemical, TCAMS library (AID 1159585; cut-off not given, nearly all actives have IC50 up to about 0.98 µM;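 further: inhibitors leave more ATP so luminescence rises with inhibition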); conditions: recombinant PfCDPK1, Kinase-Glo ATP depletion luminescence
[6] = molecular target: Plasmodium falciparum protein kinase 6 (PK6, PF3D7_1337100) (UniProt Q8IDW1); assay: PfPK6 kinase inhibitors, biochemical, TCAMS library (AID 1159586); conditions: recombinant PfPK6, Kinase-Glo ATP depletion luminescence
[7] = molecular target: Protein kinase 7 (PK7), Plasmodium falciparum 3D7 (PF3D7_0213400) (UniProt Q7YTF7); assay: inhibition of Plasmodium PK7 catalytic activity – biochemical, TCAMS antimalarial set, Kinase-Glo luminescence (AID 1159587); conditions: recombinant PfPK7, Kinase-Glo ATP depletion luminescence
[8] = molecular target: Calcium-dependent protein kinase 4 (Plasmodium falciparum (isolate 3D7)) (UniProt Q8IBS5); assay: PfCDPK4 kinase inhibitors, biochemical, TCAMS library (AID 1159588; cut-off not given, nearly all actives have IC50 up to about 0.91 µM); conditions: recombinant PfCDPK4, Kinase-Glo ATP depletion luminescence
Calcium-dependent protein kinase 4 (Plasmodium falciparum (isolate 3D7)), sequence (Q8IBS5 whole entry, looked up): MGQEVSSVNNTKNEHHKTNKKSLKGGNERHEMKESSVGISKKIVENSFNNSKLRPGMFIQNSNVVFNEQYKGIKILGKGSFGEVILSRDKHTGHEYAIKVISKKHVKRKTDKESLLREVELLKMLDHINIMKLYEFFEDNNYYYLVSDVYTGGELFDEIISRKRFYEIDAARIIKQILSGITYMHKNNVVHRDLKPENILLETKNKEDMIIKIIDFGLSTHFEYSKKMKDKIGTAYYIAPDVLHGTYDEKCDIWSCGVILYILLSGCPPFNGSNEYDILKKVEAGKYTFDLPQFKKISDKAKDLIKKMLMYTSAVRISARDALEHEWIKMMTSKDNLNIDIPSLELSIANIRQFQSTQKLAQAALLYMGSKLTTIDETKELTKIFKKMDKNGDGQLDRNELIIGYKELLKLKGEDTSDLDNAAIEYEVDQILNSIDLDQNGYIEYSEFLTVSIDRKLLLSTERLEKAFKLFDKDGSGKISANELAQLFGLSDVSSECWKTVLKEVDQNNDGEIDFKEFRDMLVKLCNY

Plasmodium falciparum protein kinase 6 (PK6, PF3D7_1337100), sequence (Q8IDW1 1-305): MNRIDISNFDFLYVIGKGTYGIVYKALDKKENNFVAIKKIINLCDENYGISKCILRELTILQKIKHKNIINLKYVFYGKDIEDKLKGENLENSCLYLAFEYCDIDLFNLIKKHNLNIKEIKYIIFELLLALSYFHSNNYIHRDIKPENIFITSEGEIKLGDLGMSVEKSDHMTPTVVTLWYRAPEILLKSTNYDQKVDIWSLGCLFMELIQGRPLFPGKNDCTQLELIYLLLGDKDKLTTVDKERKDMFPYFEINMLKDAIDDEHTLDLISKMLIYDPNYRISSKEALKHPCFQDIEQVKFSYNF
L-lactate dehydrogenase (Plasmodium falciparum (isolate CDC / Honduras)), sequence (Q27743 whole entry, looked up): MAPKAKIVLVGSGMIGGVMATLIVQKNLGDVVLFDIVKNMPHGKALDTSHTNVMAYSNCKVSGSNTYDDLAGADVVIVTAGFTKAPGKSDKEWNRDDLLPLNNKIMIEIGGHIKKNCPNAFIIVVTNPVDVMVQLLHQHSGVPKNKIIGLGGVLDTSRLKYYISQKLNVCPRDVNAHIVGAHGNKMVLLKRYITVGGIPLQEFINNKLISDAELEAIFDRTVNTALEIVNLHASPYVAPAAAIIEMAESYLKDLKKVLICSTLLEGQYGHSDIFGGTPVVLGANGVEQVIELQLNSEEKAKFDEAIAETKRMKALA
Protein kinase 7 (PK7), Plasmodium falciparum 3D7 (PF3D7_0213400), sequence (Q7YTF7 1-343): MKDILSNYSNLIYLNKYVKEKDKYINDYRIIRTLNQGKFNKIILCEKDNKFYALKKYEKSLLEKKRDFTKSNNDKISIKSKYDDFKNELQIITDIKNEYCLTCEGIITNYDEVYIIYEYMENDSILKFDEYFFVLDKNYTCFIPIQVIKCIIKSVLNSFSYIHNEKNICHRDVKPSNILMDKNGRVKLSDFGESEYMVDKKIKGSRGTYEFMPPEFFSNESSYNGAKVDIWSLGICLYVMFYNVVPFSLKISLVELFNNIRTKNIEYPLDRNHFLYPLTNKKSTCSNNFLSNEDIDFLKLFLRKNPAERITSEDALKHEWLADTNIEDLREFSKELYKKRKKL
Calcium-dependent protein kinase 1 (Plasmodium falciparum (isolate 3D7)), sequence (P62344 whole entry, looked up): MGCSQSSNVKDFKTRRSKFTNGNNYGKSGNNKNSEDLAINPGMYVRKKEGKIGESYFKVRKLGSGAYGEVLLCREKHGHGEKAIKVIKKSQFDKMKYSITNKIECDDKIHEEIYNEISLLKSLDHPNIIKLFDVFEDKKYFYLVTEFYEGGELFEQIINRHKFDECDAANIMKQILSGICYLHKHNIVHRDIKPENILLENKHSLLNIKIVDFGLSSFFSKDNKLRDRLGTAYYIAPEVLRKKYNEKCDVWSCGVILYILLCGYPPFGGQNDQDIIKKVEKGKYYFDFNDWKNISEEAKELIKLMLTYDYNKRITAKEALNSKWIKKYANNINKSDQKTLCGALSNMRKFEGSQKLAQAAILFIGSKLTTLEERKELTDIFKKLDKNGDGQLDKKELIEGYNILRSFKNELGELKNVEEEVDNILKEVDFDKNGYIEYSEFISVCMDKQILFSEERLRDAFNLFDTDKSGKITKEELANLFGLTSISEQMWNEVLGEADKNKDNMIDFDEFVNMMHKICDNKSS

Compound | growth inhibition [1] | inhibition [2] | inhibition [3] [%] | growth inhibition [4] | outcome [5] | outcome [6] | outcome [7] | outcome [8]
CCCN(CCC)CCOC(=O)C(OCC)(c1ccccc1)c1ccccc1 | 0% | -2% | 0 | 97% (active) | inactive | inactive | inactive | inactive
N=c1c2c(n(Cc3ccc(Cl)cc3Cl)c3c1CCC3)CCCC2 | 73% (active) | -5% | 3 | 94% (active) | inactive | inactive | inactive | inactive
CC(C)n1ncc2c(C(=O)Nc3ccc(C#N)c(Cl)c3)cc(C3CC3)nc21 | 15% | 20% | 2 | 93% (active) | inactive | inactive | inactive | inactive
O=C(NC1CCC(CN2CCC(c3c[nH]c4ccccc34)CC2)CC1)[C@H]1Cc2ccccc2CN1 (stereo partly drawn) | 35% | 29% | 3 | 89% (active) | inactive | inactive | inactive | inactive
CC(=O)N(Cc1cccc(-c2cccc(CNCc3ccc4c(c3)OCO4)c2)c1)C1CCN(Cc2ccccc2)CC1 | 21% | 16% | -5 | 95% (active) | inactive | inactive | inactive | inactive
CNCCN(C)C(=O)Oc1c(Br)c(C)nc(C)c1-c1ccc(Oc2ccc(OC(F)(F)F)cc2)cc1 | 98% (active) | 19% | 2 | 98% (active) | inactive | inactive | inactive | inactive
Cc1ccc(CC(C)NCC(O)c2cccc(C#N)c2)cc1 (stereo not drawn) | 86% (active) | 2% | -2 | 94% (active) | inactive | inactive | inactive | inactive
CC[C@H]1CN2CC[C@@H]1C[C@H]2[C@H](O)c1cc(N2CCC(N3CCCCC3)CC2)nc2ccc(OC)cc12 | 77% (active) | 0% | 3 | 99% (active) | inactive | inactive | inactive | inactive
CS(=O)(=O)Nc1ccc2[nH]cc(C3CCN(CC4CCN(C(=O)/C=C/c5ccc(Cl)c(Cl)c5)CC4)CC3)c2c1 | 92% (active) | 27% | -5 | 101% (active) | inactive | inactive | inactive | inactive
CCN1CC[C@]2(c3cccc(OC)c3)Cc3nc4ccccc4c(-c4ccccc4)c3C[C@H]2C1 | 98% (active) | 0% | -4 | 99% (active) | inactive | inactive | inactive | inactive
COc1ccc(OC)c(C(O)CNC(C)C)c1 (stereo not drawn) | -2% | 3% | -9 | 96% (active) | inactive | inactive | inactive | inactive
CN1CCC(N(C)c2nccc(N3CCN(Cc4cncn4Cc4ccccc4)CC3)n2)CC1 | 100% (active) | 15% | 3 | 100% (active) | inactive | inactive | inactive | inactive
COc1ccc(C=CC(=O)N2CCC(CN3CCC(c4c[nH]c5ccccc45)CC3)CC2)cc1OC | 4% | 20% | 0 | 94% (active) | inactive | inactive | inactive | inactive
O=C(O)c1ccc2nc(-c3ccc(-c4ccccc4)cc3)n(C3CCN(Cc4ccc(-c5ncc[nH]5)cc4)CC3)c2c1 | 99% (active) | 3% | 1 | 91% (active) | inactive | inactive | inactive | inactive
Cc1[nH]c2ccc([N+](=O)[O-])cc2c1C1=CCN(C)CC1 | 68% (active) | 6% | 4 | 86% (active) | inactive | inactive | inactive | inactive
O=C(/C=C/C=C/c1ccccc1)NC1CCC(CN2CCC(c3c[nH]c4ccccc34)CC2)CC1 (stereo not drawn) | 66% (active) | 49% | 7 | 100% (active) | inactive | inactive | inactive | inactive
CC[C@H]1CN2CC[C@@H]1C[C@H]2[C@H](O)c1cc(-c2cc(Cl)cc(Cl)c2)nc2ccc(OC)cc12 | 97% (active) | 0% | -1 | 99% (active) | inactive | inactive | inactive | inactive
CC(Cc1ccc(OCc2ccc(CCN(C)C)cc2)cc1)NCCc1cccc(Cl)c1 (stereo not drawn) | 78% (active) | 42% | 5 | 100% (active) | inactive | inactive | inactive | inactive

Compound | growth inhibition [1] | inhibition [2] | inhibition [3] [%] | growth inhibition [4] | outcome [5] | outcome [6] | outcome [7] | outcome [8]
CCCCOC(C(=O)OCC1CCCN1C)(c1ccccc1)c1ccccc1 (stereo not drawn) | 2% | 3% | 6 | 100% (active) | inactive | inactive | inactive | inactive
COc1cc(C=CC(=O)N2CCC(CN3CCC(c4c[nH]c5ccccc45)CC3)CC2)ccc1O | 25% | 11% | -3 | 82% (active) | inactive | inactive | inactive | inactive
CC(=O)N(Cc1ccccc1-c1cccc(CNCCc2ccccc2)c1)C1CCN(Cc2ccccc2)CC1 | 30% | 19% | 0 | 89% (active) | inactive | inactive | inactive | inactive
CC(=O)N(Cc1ccccc1-c1ccc(CNCCc2ccccc2)cc1)C1CCN(Cc2ccccc2)CC1 | 85% (active) | 24% | 3 | 101% (active) | inactive | inactive | inactive | inactive
O=C1Nc2cccc3c2C1(CCCCN1CC=C(c2c[nH]c4ncccc24)CC1)CCC3 (stereo not drawn) | 80% (active) | 11% | -5 | 92% (active) | inactive | inactive | inactive | inactive
CCCCCCCc1cc(=O)c2ccccc2[nH]1 | 94% (active) | 5% | 1 | 96% (active) | inactive | inactive | inactive | inactive
CC(Cc1ccc(OCCCCOc2ccccc2)cc1)NCCCn1ccnc1 (stereo not drawn) | 101% (active) | 100% (active) | 0 | 101% (active) | inactive | inactive | inactive | inactive
CC[C@H]1CN2CC[C@H]1C[C@@H]2[C@@H](OC(=O)c1ccc(Cl)cc1)c1ccnc2ccc(OC)cc12 | -3% | -18% | -1 | 89% (active) | inactive | inactive | inactive | inactive
CC[C@H]1CN2CC[C@H]1C[C@H]2[C@H](O)c1cc(-c2ccc3ccccc3c2)nc2ccc(OC)cc12 | 99% (active) | 49% | -3 | 99% (active) | inactive | inactive | inactive | inactive
COc1ccc(C(=O)[C@H]2C[C@@H]2CN2CC=C(c3c[nH]c4ccc(OC)nc34)CC2)cc1 | 91% (active) | 8% | -3 | 98% (active) | inactive | inactive | inactive | inactive
O=C(/C=C/c1ccccc1Cl)NC1CCC(CN2[C@@H]3CC[C@H]2CC(c2c[nH]c4ccccc24)C3)CC1 (stereo partly drawn) | 98% (active) | 56% (active) | 3 | 102% (active) | inactive | inactive | inactive | inactive
CCN(CC)CCN1C(=O)C(O)(c2ccccc2Cl)c2c1cc(C(N)=O)cc2C(F)(F)F (stereo not drawn) | 86% (active) | 16% | -4 | 101% (active) | inactive | inactive | inactive | inactive
CC[C@@]1(O)C(=O)OCc2c1cc1n(c2=O)Cc2c-1nc1cc3c(cc1c2CN1CCOCC1)OCO3 | 80% (active) | 81% (active) | 4 | 89% (active) | inactive | inactive | inactive | inactive
CC[C@H]1CN2CC[C@H]1C[C@H]2[C@H](O)c1ccnc2ccc(OC)cc12 | 62% (active) | -8% | -4 | 100% (active) | inactive | inactive | inactive | inactive
O=C(Nc1ccc(Cl)c(Cl)c1)N1CCC(CN2CCC(c3c[nH]c4ccccc34)CC2)CC1 | 69% (active) | 46% | -2 | 100% (active) | inactive | inactive | inactive | inactive
COc1ccc(CC(C)NCC(O)c2cccc(Cl)c2)cc1C (stereo not drawn) | 78% (active) | 11% | -6 | 89% (active) | inactive | inactive | inactive | inactive
OC(CNCc1ccccc1OC(F)F)c1cccc(C(F)(F)F)c1 (stereo not drawn) | 52% (active) | 2% | -2 | 97% (active) | inactive | inactive | inactive | inactive
O=C(NCCCCN1CCC(c2ccc3c(c2OCCO)CCCC3)CC1)c1sc(-c2ccc(C(F)(F)F)cc2)nc1CO | 20% | 37% | -6 | 95% (active) | inactive | inactive | inactive | inactive
